Shown are actives, neighbours in structure and some others; about 11% of the full set was active somewhere.
AMA1-RON2 inh = AMA1-RON2 (P. falciparum) interaction inhibition | AlphaScreen AMA1-biotinylated RON2 peptide binding | AID 720542 | Potency, µM (series often up to 58.2 µM), for inactives: top-dose activity change, negative = inhibition, hits mostly inhibitors | 360,000 compounds, 0.2% hits;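 note: 0% = vehicle wells and -100% = peptide control; nearly all actives have a fitted effect of over 45% in size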
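AMA1 (3D7) with his tag at 25 nM final met compounds first, then biotinylated RON2 peptide at 25 nM; detection used donor plus acceptor beads, 10 µg/mL apiece, read by AlphaScreen after 30 min at room temperature.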
NS1 function inh = influenza NS1 inhibition | Potency, µM (highest dose often 46.1 µM), for inactives: at the highest dose activity, positive = more growth | 270,000 compounds, 0.4% hits; calls by dose curve; note: actives are rising curves; nearly all actives have a fitted effect of over 50% in size
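Recovery from NS1-induced slow growth read by OD600 in budding yeast switched to galactose assay medium (pH 6.0, -URA) at 1:100 dilution. Compound 23 nl per well; the matching strain lacking NS1 serves as control.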
Sm TGR block = inhibitors of Schistosoma mansoni thioredoxin glutathione reductase; Q962Y6; purified TGR, DTNB reduction, TNB absorbance 405 nm; Potency, µM (doses to about 114 µM), inactives show top-dose activity change, negative = inhibition, most hits filed as inhibitors; 360,000 compounds, 3% hits; AID 485364; note: % is set by controls: 0 for no effect and ±100 for the full control effect; nearly all actives have a fitted effect of over 60% in size
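Kinetic colorimetric format: TGR-catalysed, NADPH-driven DTNB reduction monitored via TNB absorbance. Enzyme dispensed at 20 nM; compound exposure 15 min at room temperature before reaction start.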
Pf growth 96h = P. falciparum growth inhibition at 96 hour, primary screen for plastid delayed-death inhibitors; P. falciparum luciferase reporter growth, 96 h; Potency, µM (top dose mostly 28.7 µM), for the others: at the highest dose activity change, negative = inhibition, most hits filed as inhibitors; 320,000 compounds, 6.9% hits; note: % is set by controls: 0 for no effect and ±100 for the full control effect
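Parasite growth measured via integrated firefly luciferase reporter in P. falciparum. Infected erythrocytes at 2% hematocrit, 0.05% parasitemia final were treated 96 hours at 37 C under 5% CO2, and luminescence was read.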
Pf growth 48h = P. falciparum growth inhibition at 48 hours (one generation); P. falciparum luciferase growth in erythrocytes, 48 h; Potency, µM (titrated, usually from 28.7 µM), for inactives: at the top dose activity change, negative = inhibition, usual class: inhibitors; 310,000 compounds, 5.9% hits; AID 504832; note: % is set by controls: 0 for no effect and ±100 for the full control effect
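Cell-based growth assay: transgenic P. falciparum expressing firefly luciferase, cultured in red cells within RPMI 1640 containing 0.5% w/v Albumax, 24 mM bicarbonate and gentamycin. A drop in luciferase activity indicates inhibition.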
Starred values were filed as active, the others as inactive. Unless noted, calls come from the whole dose curve; as a rule, active = well fitted curve in the direction sought with a large enough effect; inconclusive = small, poorly fitted or top-dose-only effect, or another doubt; inactive = no such curve, though single readings can be large; an effect the other way counts as inactive or inconclusive. Potency is the fitted concentration of half-maximal effect.

Results for CC(C)[C@H](NC(=O)c1cccc(S(=O)(=O)N2CCOCC2)c1)C(=O)NCc1ccc(F)cc1 ?
AMA1-RON2 inh: -4%

How did Cc1cccn2c(=O)c(C=C(C#N)C#N)c(N3CCN(C)CC3)nc12 do in these assays?
AMA1-RON2 inh: 0%; NS1 function inh: 9%; Sm TGR block: -13%; Pf growth 96h: 7.4µM*; Pf growth 48h: -3%

Results for O=C(CCN1C(=O)C2C3C=CC(C3)C2C1=O)Nc1nccs1 (centres undefined) ?
AMA1-RON2 inh: 4%; NS1 function inh: 2%; Sm TGR block: 12%; Pf growth 96h: inconclusive; Pf growth 48h: 23%

What do the screens show for `COc1ccc(-n2c(C)cc(C)c(C(C)=O)c2=S)cc1`?
AMA1-RON2 inh: inconclusive; NS1 function inh: -3%; Sm TGR block: 9%; Pf growth 96h: 12µM*; Pf growth 48h: 15µM*

How did CC1(C(=O)NS(=O)(=O)c2cccc(C#N)c2)CCN1C(=O)CC1CC1 (centres undefined) do in these assays?
AMA1-RON2 inh: -7%

Results for C=CCCC(=O)Nc1nc(C)c(-c2csc(Nc3ccc(Cl)cc3Cl)n2)s1 ?
AMA1-RON2 inh: 14%; NS1 function inh: 27%; Sm TGR block: 2%; Pf growth 96h: 8.3µM*; Pf growth 48h: inconclusive

Results for O=C(Cn1cc(S(=O)(=O)Cc2cccc(Cl)c2)c2ccccc21)Nc1ccccc1Cl ?
Sm TGR block: -10%

What do the screens show for `CSc1nnc(-c2ccc(O)cc2)n1C`?
AMA1-RON2 inh: -6%; NS1 function inh: 1%; Sm TGR block: -4%; Pf growth 96h: inconclusive; Pf growth 48h: -3%

Results for CC(=O)OCC12COC3c4ccccc4OC(C)(CC1C)C3C2C (centres undefined) ?
AMA1-RON2 inh: -2%; Sm TGR block: -1%; Pf growth 96h: inconclusive; Pf growth 48h: inconclusive

How did CC(=C1C(=O)c2ccccc2C1=O)N1CCC(C(N)=O)(N2CCCCC2)CC1 do in these assays?
AMA1-RON2 inh: 10%; NS1 function inh: -44%; Sm TGR block: 32µM*; Pf growth 48h: 2%

What do the screens show for `O=P(CCCCCCCCCP(=O)(c1ccccc1)c1ccccc1)(c1ccccc1)c1ccccc1`?
AMA1-RON2 inh: -6%; NS1 function inh: -83%; Sm TGR block: 4%; Pf growth 48h: 1.3µM*

Results for O=C(CNC(=O)c1ccc(Br)o1)Nc1ccc(N2CCCCCC2)cc1 ?
AMA1-RON2 inh: -21%; Sm TGR block: -15%; Pf growth 96h: 10µM*; Pf growth 48h: 39%

Results for CC(C)CN(C(=O)CSc1nc2ccccc2[nH]1)c1c(N)n(Cc2ccccc2)c(=O)[nH]c1=O ?
AMA1-RON2 inh: 15%

What do the screens show for `CC1CCN(c2nc(-c3ccccc3O)nc3ccccc23)CC1`?
AMA1-RON2 inh: 6%; NS1 function inh: 2%; Sm TGR block: -23%; Pf growth 96h: 19%; Pf growth 48h: inconclusive

How did CCOC(=O)c1ccc(CC(=O)c2oc3cc(O)ccc3c2C)o1 do in these assays?
AMA1-RON2 inh: 0%; NS1 function inh: -54%; Sm TGR block: 28µM*; Pf growth 96h: inconclusive; Pf growth 48h: inconclusive

Results for O=C(Nc1ccncc1)c1cc(-c2ccccn2)nc2ccccc12 ?
AMA1-RON2 inh: -6%; Sm TGR block: -1%; Pf growth 96h: inconclusive; Pf growth 48h: -12%

Results for CCN(CC)C(C)C(=O)c1ccccc1 (centres undefined) ?
Pf growth 96h: -1%; Pf growth 48h: -1%

What do the screens show for `CCCN(CCC)Cc1c(C(=O)N/N=C/CCc2ccccc2)nnn1-c1nonc1N`?
AMA1-RON2 inh: 86%; NS1 function inh: 8%; Sm TGR block: 5%; Pf growth 96h: 9.3µM*; Pf growth 48h: -2%

What do the screens show for `CC(=O)N1CCN(C(=O)C(Cc2ccccc2)NC(=O)c2ccccc2)CC1` (centres undefined)?
AMA1-RON2 inh: -5%; Sm TGR block: -4%; Pf growth 96h: -27%; Pf growth 48h: -23%

Results for COc1cccc(C(=O)NC2CCN(C(=O)N3c4ccccc4Sc4ccccc43)CC2)c1 ?
AMA1-RON2 inh: -2%; NS1 function inh: 21%; Sm TGR block: -7%; Pf growth 96h: 5.2µM*; Pf growth 48h: 8.3µM*

Screens from PubChem.
